p53 reactivator: mutant p53 re-activation in reporter cells | 0.063% of 320,000 active | H1299 p53-A138V BP100-luciferase reporter, luminescence, 24 h | Potency, µM (highest dose often 92.2 µM), without a hit: top-dose activity change, positive = activation, hits mostly activators; note: potency is the fitted concentration of half-maximal effect; % of control where 0% means no effect; nearly all actives have a fitted effect of over 45% in size
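p53-null H1299 cells stably carrying temperature-sensitive p53-A138V and a BP100-luciferase reporter were pinned with compounds (4-point, 1:5 series) and held 24 hrs at 37 deg C. Luminescence was read 10 min after detection reagent.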
GLP1R ag: activates the human GLP-1 receptor | P43220 | HEK293 GLP-1R CRE-luciferase, luminescence, 4-6 h; cells express a hypersensitive GLP-1R form | Potency, µM (top dose mostly 45.6 µM), without a hit: at the highest dose activation, usual class: activators | 0.007% of 380,000 active; note: potency is the fitted concentration of half-maximal effect; % of control where 0% means no effect
Target sequence (P43220 whole entry, looked up): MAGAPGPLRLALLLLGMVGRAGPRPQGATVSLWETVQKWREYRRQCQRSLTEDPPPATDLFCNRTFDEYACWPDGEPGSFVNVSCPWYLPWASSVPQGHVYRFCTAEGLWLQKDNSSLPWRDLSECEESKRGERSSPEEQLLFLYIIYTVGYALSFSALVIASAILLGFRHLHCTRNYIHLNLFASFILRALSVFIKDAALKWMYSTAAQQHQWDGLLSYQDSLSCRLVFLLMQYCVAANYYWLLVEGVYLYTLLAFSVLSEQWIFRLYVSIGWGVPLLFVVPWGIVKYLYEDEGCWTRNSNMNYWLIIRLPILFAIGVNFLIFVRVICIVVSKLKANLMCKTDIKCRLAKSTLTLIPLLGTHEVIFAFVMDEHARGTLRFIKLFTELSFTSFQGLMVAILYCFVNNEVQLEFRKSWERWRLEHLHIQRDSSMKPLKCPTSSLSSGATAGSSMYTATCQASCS
HEK293 tox: cytotoxicity counter-screen for GLP-1 receptor inverse agonists | HEK293 cAMP-luciferase reporter cells, luminescence, 24 h | Potency, µM (doses to about 38.3 µM), for the others: at the top dose activity change, negative = inhibition, most hits filed as inhibitors | 0.13% of 410,000 active;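 note: loss of luciferase light is scored as toxicity; potency is the fitted concentration of half-maximal effect; % is set by controls: 0 for no effect and ±100 for the full control effect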
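Here, cytotoxicity is scored as loss of luminescence. The MLSMR collection was tested on cells seeded in medium containing 10% Nu serum, with a 24 hr compound exposure preceded by 12 hours of culture.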
LDHA block: LDHA (human) enzyme inhibition. P00338. purified LDHA, NADH/diaphorase-resazurin fluorescence; stronger effect = lower value. activity change, % (values are at about 110 or 230 µM). 0.15% of 480,000 active; in the data active = activity change below about -30%; inconclusive = mostly about -25% to -30%;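 note: plate controls were DMSO wells for no effect and wells without enzyme for full effect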
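Remaining NADH was detected by diaphorase (0.133 mg/mL) converting 37 µM resazurin to fluorescent resorufin, read at 0 and 20 minutes. The preceding 5-minute room-temperature reaction used 2 nM LDHA, 0.2 mM sodium pyruvate and 0.06 mM NADH at pH 7.4.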
GLP1R inv ag: acts as inverse agonist at human GLP-1 receptor | Potency, µM (series often up to 38.3 µM), for inactives: at the top dose activity change, negative = inhibition, most hits filed as inhibitors | HEK293 GLP-1R CRE-luciferase, luminescence, 24 h; GLP-1R form is constitutively active | P43220 | 1.6% of 410,000 active; note: potency is the fitted concentration of half-maximal effect; % is set by controls: 0 for no effect and ±100 for the full control effect; nearly all actives have a fitted effect of over 55% in size
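Readout was luciferase luminescence, measured 12 min after detection reagent at room temperature. Beforehand, GLP-1R reporter HEK293 cells had sat 12 h, then received compounds for 24 hr at 37 deg C.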
ClpP mod: qHTS Assay for Activators of ClpP. ATP-dependent Clp protease proteolytic subunit (Bacillus subtilis (strain 168)), P80244. purified B. subtilis ClpP, FRET peptide cleavage, 20 min. Potency, µM (top dose mostly 57.5 µM), for the others: at the highest dose activity change, negative = active. 1.9% of 340,000 active; active = well fitted falling curve with a large enough effect; inconclusive = small, poorly fitted or top-dose-only effect; inactive = no such curve, though single readings can be large or run the other way; note: potency is the fitted concentration of half-maximal effect; the source files actives as falling curves though it sought activators and does not explain the sign; nearly all actives have a fitted effect of over 65% in size
Target sequence (P80244 whole entry, looked up): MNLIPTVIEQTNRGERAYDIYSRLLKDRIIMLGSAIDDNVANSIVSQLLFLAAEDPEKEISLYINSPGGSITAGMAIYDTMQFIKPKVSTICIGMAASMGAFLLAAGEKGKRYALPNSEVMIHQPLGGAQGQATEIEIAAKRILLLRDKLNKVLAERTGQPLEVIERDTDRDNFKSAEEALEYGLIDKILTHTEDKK
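ClpP 10 microg/mL final, pH 8 Tris/KCl buffer with BSA, glycerol, Tween-20; compound pinned in; FRET-FV substrate; RT 20 min; Ex320/Em430; ΔFRET vs ADEP 5.8 microM, DMSO, no enzyme.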
Numbers without * were called inactive; i = inactive; ? = inconclusive; . = not tested or not shown; ! = a repeat was not active; [ ] = another dose, or the depositor's remark. Only some compounds are listed: those with a hit (about 2.9% of all), similar ones and a draw of the others. Unless noted, calls come from the whole dose curve; as a rule, active = well fitted curve in the direction sought with a large enough effect; inconclusive = small, poorly fitted or top-dose-only effect, or another doubt; inactive = no such curve, though single readings can be large; an effect the other way counts as inactive or inconclusive.

SMILES	p53 reactivator	GLP1R ag	HEK293 tox	LDHA block	GLP1R inv ag	ClpP mod
CCS(=O)(=O)N1CCC(C(=O)Oc2ccccc2OC)CC1	14%	4%	1%	1	-10%	1%
N#Cc1ccccc1NC(=O)Nc1cccc(Cl)c1	.	17%	0%	-1	14%	28µM*
CCCCN1CC(COCc2ccccc2)Oc2cccc(OCCN3C(=O)[C@@H]4[C@H](C3=O)C3C=C[C@H]4C3)c2S1(=O)=O (some centres undefined)	.	-1%	-20%	-1	10µM*	-3%
CC(C)CNc1oc(-c2ccccc2F)nc1C#N	.	.	.	-36*	.	.
COc1ccc(S(=O)(=O)N2CCC(c3cc(-c4cccc5ccccc45)n[nH]3)CC2)cc1	1%	4%	-11%	-1	?	-17%
O=C(c1cccn2c(=O)c3ccc(Cl)cc3nc12)N1CCN(Cc2ccc3c(c2)OCO3)CC1	2%	-7%	8%	0	5%	22µM*
CCCCCCn1c(=O)n2n(c1=O)C[C@]1(OC(=O)NCC3CCCCC3)CN(S(=O)(=O)c3ccc(C)cc3)C[C@]1(O)C2	.	-3%	-20%	-8	10µM*	-1%
Cc1cc(NC(=O)c2cc(-c3ccc(C)c(C)c3)nc3ccccc23)no1	13%	-3%	18%	0	10%	13µM*
Cc1ccc(S(=O)(=O)N2CCN(C(C)c3nc4ccccc4c(=O)[nH]3)CC2)cc1 (centres undefined)	.	.	.	1	.	.
Cc1cc(N2CCC(C)CC2)nc2ccc(NC(=O)CCC(=O)N3CCN(c4ccccc4F)CC3)cc12	.	.	-20%	3	?	4%
Cc1ccc2nc(-c3ccc(NC(=O)C4CCCO4)cc3)[nH]c2c1 (centres undefined)	8%	-19%	4%	-3	7.9µM*	32µM*
COc1ccc(-c2sc3ccc(N4CCOCC4)cc3c2C#CC2(O)CCCCC2)cc1	-1%	?	4%	1	?	25µM*
C=C1CC2(OC1=O)c1ccccc1CCc1ccccc12	.	-17%	10µM*	-4	?	2%
N#CC1=C(N)OC2=C(C(=O)CC(c3ccc(Cl)cc3)C2)C1c1ccc(Cl)c(Cl)c1 (centres undefined)	.	.	.	-23	.	.
Fc1ccc(-n2c(-c3ccco3)nc3nc4ccccc4nc32)cc1	-2%	-3%	1%	-3	0%	?
Cc1cccc(-c2nc(-c3cc4ccc(C)cc4[nH]c3=O)no2)c1	.	.	.	-19	.	.
COc1ccc(C(=O)OCC(=O)c2ccc[nH]2)c(OC)c1	?	21%	-1%	-8	1%	.
CCOC(=O)C1Nc2ccccc2C2C(O)C(O)CC12 (centres undefined)	.	4%	7.1µM*	10	17%	-11%
CCOc1ccc(C(=O)NC(C(=O)N2CCC2)C(C)C)cc1 (centres undefined)	10%	2%	-6%	-3	16%	28µM*
CCCCN(CC)CCCNC(=O)c1cn(CC(C)C)c(=O)c2c1c1ccccc1n2C	0%	6%	-2%	-6	?	20µM*!
CN(C)c1ncnc2[nH]ncc12	.	9%	10%	2	72%	.
COc1ccc(C(=O)N/N=C/c2sc3ccccc3c2O)cc1	?	-1%	?	8	1.6µM*	2%
Cc1ccc(C(=O)Nc2cccc(C(=O)NCc3ccccc3)c2)cc1	2%	-23%	1%	-6	13µM*	6%
COc1ccc(-n2cnc3c(sc4nccc(N(C)C)c43)c2=O)cc1	-10%	0%	15%	1	?	14µM*
CC(=O)Nc1ccc(Nc2ncnc3c2c(-c2ccccc2)cn3-c2ccccc2)cc1	.	.	-13%	1	12%	-12%
SMILES	p53 reactivator	GLP1R ag	HEK293 tox	LDHA block	GLP1R inv ag	ClpP mod
COc1ccc2[nH]c(=O)c(-c3noc(-c4cccs4)n3)cc2c1	.	.	.	-38*	.	.
Cc1ccc(N/N=C/c2c(O)cc(C)oc2=O)cc1	-7%	-29%	-17%	9	?	4%
CC(C)COCc1ccc(O)c2ncccc12	7%	-1%	?	20	4µM*	.
O=C(N/N=C/c1sc2ccccc2c1O)c1ccccc1	14µM*	-11%	-8%	7	?	-1%
COC(=O)C1=C(C)N(c2ccc(Cl)c(Cl)c2)C(=O)C1	-27%	-5%	-11%	-2	13µM*	2%
CCc1cc2c(=O)[nH]c(Cc3ccccc3)nc2s1	-6%	1%	10%	-4	11%	-2%
COc1ccc(Nc2nc3cc(C)ccc3cc2C#N)cc1	.	?	-18%	-1	7%	.
Cc1ccccc1C(=O)OCC(=O)NCc1ccco1	10%	2%	-6%	-5	-12%	-1%
CCOc1ccc(C(C)NC(=O)CCC(=O)O)cc1 (centres undefined)	4%	-1%	-20%	2	1%	28µM*
CC(C)(CNC(=O)/C=C/c1ccc(F)cc1)CNC(=O)/C=C/c1ccc(F)cc1	-9%	10%	-2%	-5	6.3µM*	1%
Cc1nnc(NC(=O)c2cc(=O)c3cc(Cl)cc(Cl)c3o2)s1	.	.	.	13	.	.
Cc1cccc(-c2nc(C#N)c(N3CCOCC3)o2)c1	.	.	.	-31*	.	.
CCCCn1c(SC(C)C(=O)NCC2CCCO2)nc2cc(C(=O)OC)ccc2c1=O (centres undefined)	-3%	-1%	16%	0	?	-24%
O=c1c2ccccc2sn1-c1ccc(F)cc1	?	8%	-9%	-31*	5%	-5%
COc1ccc2nc(N3C(=O)CNC3=S)sc2c1	4%	0%	7.9µM*	-5	?	.
Cc1cccc(N2CCN(C(=S)c3ccc4c(c3)OCO4)CC2)c1	.	8%	?	-4	11µM*	.
CN1CCN(CCCNC(=O)Cn2nc(-c3ccccc3)ccc2=O)CC1	0%	-10%	-5%	-5	4%	-11%
Cc1cc(C)c(C#N)c(N2CCOCC2)n1	-8%	?	-6%	-5	3%	25µM*
CCS(=O)(=O)N1CCN(C(C)CCc2ccccc2)CC1 (centres undefined)	-1%	-6%	8%	-19	-26%	-1%
CCOC(=O)CCNCc1ccc(F)cc1	0%	0%	20%[7.66 µM]	-7	21%[7.66 µM]	18µM*
CC(C)c1ccc(NC(=O)CSC2=Nc3ccccc3C3=NC(CC(=O)NC4CCCCC4)C(=O)N23)cc1 (centres undefined)	.	.	-12%	1	10µM*	-2%
O=C(CSc1ncccc1C(=O)O)c1ccccc1F	0%	0%	7%	0	7%	.
CC(C)C(NS(=O)(=O)c1cccc(C(F)(F)F)c1)C(=O)O (centres undefined)	0%	0%	5%	-1	1%	0%
O=C(NC(=S)Nc1nc2ccccc2s1)c1cccs1	?	-5%	2.5µM*	-5	1%	-2%

High-throughput results deposited in PubChem BioAssay by National Center for Advancing Translational Sciences (NCATS).
